From the supplement of paper PMC8975748
Structures can show the parent of a compound that is named as a salt. ± gives the standard deviation of the averaged measurements.

Each compound was assayed on Saccharomyces cerevisiae BY4741 SeMeCo community (assay: mean cell size (pixel area) (pixels); higher = larger cells). Conditions: 10 µM; 24 h; SM minimal medium.
Procedure, shortened: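 Mean cell pixel area per well was measured in a four-plasmid fluorescent community of Saccharomyces cerevisiae BY4741, where every plasmid complements one auxotrophy and carries a fluorescent marker. Cells from an overnight preculture at OD600 = 1.0 were diluted to OD600 = 0.3 and dispensed at 70 µl into 384-well plates acoustically predosed with drug to a final 10 µM in SM medium. Incubation lasted 24 h, followed by paraformaldehyde fixation, automated confocal imaging and analysis in Harmony. Reported figures are averaged over 3 replicates. Same SeMeCo high-content imaging drug screen: Selleck FDA-approved drugs at 10 µM, 24 h in SM medium, 384-well plates, 3 replicates.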
In the case of `CC[C@H](C)C(=O)O[C@H]1CCC=C2C=C[C@H](C)[C@H](CC[C@@H]3C[C@@H](O)CC(=O)O3)[C@H]21` [Mevastatin], the mean cell size is reported as 11.6 ± 0.14.
In the case of `CN1CCN(CCCN2c3ccccc3Sc3ccc(C(F)(F)F)cc32)CC1` [Trifluoperazine 2HCl], the mean cell size is reported as 12.1 ± 0.41.
In the case of `C[C@]12CC[C@@H]3c4ccc(OS(=O)(=O)O)cc4CC[C@H]3[C@@H]1CCC2=O` [Estropipate], the mean cell size is reported as 12.21 ± 0.12.
`O=C(Cn1ccnc1[N+](=O)[O-])NCc1ccccc1` [Benznidazole] showed a mean cell size of 12.49 ± 0.12.
In the case of `CCN(Cc1ccncc1)C(=O)C(CO)c1ccccc1` (centres undefined) [Tropicamide], the mean cell size is reported as 12.48 ± 0.099.

These compounds were tested on Saccharomyces cerevisiae BY4741 SeMeCo community (assay: z-score of prototroph abundance vs DMSO median; higher = larger share of this subpopulation than in DMSO controls). Conditions: 10 µM; 24 h; SM minimal medium; subpopulation (auxotrophy): Prototroph.
Procedure, shortened: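 Automated confocal microscopy of paraformaldehyde-fixed cells was used to follow a Saccharomyces cerevisiae BY4741 community carrying four plasmids, each restoring one auxotrophy and encoding a distinct fluorescent protein. The community was pre-grown overnight to OD600 1.0, diluted to 0.3, and added at 70 µl to 384-well plates acoustically predosed with library drugs (10 µM final) for 24 h of growth in minimal SM medium. Single-auxotroph fluorescent strains set thresholds and autofluorescence correction, and each subpopulation's abundance was scored as a z-score against the vehicle-well median.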
For `CC(C)Cc1ccc(C(C)C(=O)O)cc1` (centres undefined) [Ibuprofen], the “z-score of prototroph abundance” value was 3.17.
In the case of `Fc1ccc(C(c2ccc(F)cc2)N2CCN(C/C=C/c3ccccc3)CC2)cc1` [Flunarizine 2HCl], the “z-score of prototroph abundance” value is reported as -1.16.
`COCCCN1CCC(NC(=O)c2cc(Cl)c(N)c3c2OCC3)CC1` [Prucalopride Succinate] was tested, and the “z-score of prototroph abundance” value was -1.55.
For `CCCCOc1ccc(CC(=O)NO)cc1` [Bufexamac], the “z-score of prototroph abundance” value was 1.23.
In the case of `NCC[C@H](O)C(=O)N[C@@H]1C[C@H](N)[C@@H](O[C@H]2O[C@H](CN)[C@@H](O)[C@H](O)[C@H]2O)[C@H](O)[C@H]1O[C@H]1O[C@H](CO)[C@@H](O)[C@H](N)[C@H]1O` [Amikacin disulfate], the “z-score of prototroph abundance” value is reported as 0.25.
With `CCC(=O)NS(=O)(=O)c1ccc(-c2c(-c3ccccc3)noc2C)cc1` [Parecoxib Sodium] the “z-score of prototroph abundance” value was -1.76.
For `CN(CCN1CCC(OC(=O)Nc2ccccc2-c2ccccc2)CC1)C(=O)c1ccc(CN2CCC(C(N)=O)CC2)cc1` [Revefenacin], the “z-score of prototroph abundance” value was -0.26.
For `Cc1nnc(NS(=O)(=O)c2ccc(N)cc2)s1` [Sulfamethizole], the “z-score of prototroph abundance” value was 0.97.
`CC1=CC[C@@](O)(C(C)C)CC1` [Terpinen-4-ol] was tested, and the “z-score of prototroph abundance” value was -0.41.
For `Cn1c([N+](=O)[O-])cnc1COC(N)=O` [Ronidazole], the “z-score of prototroph abundance” value was 1.22.
In the case of `CC(=O)OCC(COC(C)=O)OC(C)=O` [Triacetin], the “z-score of prototroph abundance” value is reported as 0.21.
With `COc1ccc(Cl)cc1C(=O)NCCc1ccc(S(=O)(=O)NC(=O)NC2CCCCC2)cc1` [Glyburide (Glibenclamide)] the “z-score of prototroph abundance” value was -0.6.
For `O=C(Nc1c(Cl)cncc1Cl)c1ccc(OC(F)F)c(OCC2CC2)c1` [Roflumilast], the “z-score of prototroph abundance” value was 0.36.
`CN(C)[C@@H](CCOc1cccc2ccccc12)c1ccccc1` [Dapoxetine HCl] was tested, and the “z-score of prototroph abundance” value was 0.05.
In the case of `CN(C)CCC=C1c2ccccc2C(C)(C)c2ccccc21` [Melitracen hydrochloride], the “z-score of prototroph abundance” value is reported as 1.
For `COc1cc(Cc2cnc(N)nc2N)cc(OC)c1OC` [Trimethoprim], the “z-score of prototroph abundance” value was 0.19.
In the case of `OCCN1CCN(CCCN2c3ccccc3Sc3ccc(C(F)(F)F)cc32)CC1` [Fluphenazine dihydrochloride], the “z-score of prototroph abundance” value is reported as -0.57.
With `CC(C)c1c(C(=O)Nc2ccccc2)c(-c2ccccc2)c(-c2ccc(F)cc2)n1CC[C@@H](O)C[C@@H](O)CC(=O)O` [Atorvastatin] the “z-score of prototroph abundance” value was -2.62.
In the case of `NNc1nncc2ccccc12` [Hydralazine HCl], the “z-score of prototroph abundance” value is reported as 0.63.
In the case of `COCCOC(=O)C1=C(C)NC(C)=C(C(=O)OC(C)C)C1c1cccc([N+](=O)[O-])c1` (centres undefined) [Nimodipine], the “z-score of prototroph abundance” value is reported as 0.04.
In the case of `CCOC(=O)C1=C(C)NC(C)=C(C(=O)OC)C1c1cccc([N+](=O)[O-])c1` (centres undefined) [Nitrendipine], the “z-score of prototroph abundance” value is reported as 0.18.
`CC(C)n1c(/C=C/C(O)CC(O)CC(=O)O)c(-c2ccc(F)cc2)c2ccccc21` (centres undefined) [Fluvastatin Sodium] was tested, and the “z-score of prototroph abundance” value was -11.
With `CCCN[C@H]1CCc2nc(N)sc2C1` [Pramipexole dihydrochloride] the “z-score of prototroph abundance” value was 0.25.
With `Cc1cc(C)nc(NS(=O)(=O)c2ccc(N)cc2)n1` [Sulfamethazine] the “z-score of prototroph abundance” value was 0.
In the case of `CC[C@H](C)C(=O)O[C@H]1C[C@@H](C)C=C2C=C[C@H](C)[C@H](CC[C@@H]3C[C@@H](O)CC(=O)O3)[C@H]21` [Lovastatin], the “z-score of prototroph abundance” value is reported as -1.34.
With `CN1[C@@H]2CC[C@H]1C[C@@H](OC(c1ccccc1)c1ccccc1)C2` [Benztropine mesylate] the “z-score of prototroph abundance” value was 1.01.
In the case of `CO/N=C(\C(=O)N[C@@H]1C(=O)N2C(C(=O)O)=C(CSc3nnnn3C)CS[C@H]12)c1csc(N)n1` [Cefmenoxime hydrochloride], the “z-score of prototroph abundance” value is reported as -0.33.
For `CO/N=C(\C(=O)N[C@@H]1C(=O)N2C(C(=O)O)=C(CSc3nc(C)c(CC(=O)O)s3)CS[C@H]12)c1csc(N)n1` [Cefodizime Sodium], the “z-score of prototroph abundance” value was 0.26.
For `CC[C@H](C)C(=O)O[C@H]1CCC=C2C=C[C@H](C)[C@H](CC[C@@H]3C[C@@H](O)CC(=O)O3)[C@H]21` [Mevastatin], the “z-score of prototroph abundance” value was 0.08.
